B1: ENSMUSG00000032194.8|Kank2 (ssRNA)
RNA: GGGAGUUCUACAGUCCGACGAUCGCUUCGAUAUCCGCAUGCUAGCCGAGGAGUGAAUACAGGGAGGAGCCAGUGAGUCCCCCAGGACCCACCAGCCACAAGCCACGCAUCAAACCGUCCCUCCUCCAUCCCUCUGUCCCAUUCUGCCUCGGCAUUCCUCAGCCCCUGAACUUCCCUGAGGGAGCCCUGACAUCUACCAGGCUCAAGCUCCUGGAAGCCUUUCCCAGCACCCUGGGUUCAAAGCCAGAAAGCCAAGCUACAUUCUCCUCCCAGUUGGCACCAGUUGACAACGCCUUGGGUGUGGCUCUUGCGGUCGCACUAGUGUGGAAUUCUCGGGUGUCAAGG
B2: ENSMUSG00000031028.492|Tub|69:75;106:112 (ssRNA)
RNA: GGGAGUUCUACAGUCCGACGAUCGCUUCGAUAUCCGCAUGCUAUUUAAAUGAACAUGGGGUGGUGAUGGUGCCUUAACAAUCUUGACACUAAGGUGAAGCAAGCAAGUAAGCACACACCCUCUGGGAAGACAGGAGUCGGAAGCCAAGCACACACGCAACAGUCUGGAAGAGAGCUUUUGGUAAUCAUACCGUCUUCAGUGACAAGGCAACAAUGCUGUAAAGUGGGUUUGUUUGGUUUUGUUUUUUCUUUCUCUUUUAUGGAAAUGGCAGGUCUAUUUGCCUCAAACGUUAUGUAGAAGUAGCUCUUGCGGUCGCACUAGUGUGGAAUUCUCGGGUGUCAAGG
B3: ENSMUSG00000061578.750|Ksr2 (ssRNA)
RNA: GGGAGUUCUACAGUCCGACGAUCGCUUCGAUAUCCGCAUGCUACAAGUUUGAGUCUCCAUAUGGGCCCUUCCUGUCCUCAUGCCCUGCCUGUCUUCAUUCCACCCAUCCACCCUCCUAAGGAUUGGUCUUGUUCCGAGAGUGAUCCUGGUAACGCCAAGCCUCCCUCUGCCCCUGUGUUGGCUUCUGUGACGGACUACCACACACCAAGAGGUUUUUCACAGUGAAGAUGUAUGCUCUCACCAUCCUACAGAUGCAAAGACCAAACACAAAGUGUCUGCAUGACCUUCCCCCUCUGGAAUUUGCUCUUGCGGUCGCACUAGUGUGGAAUUCUCGGGUGUCAAGG
B4: ENSMUSG00000028439.172|Fam219a (ssRNA)
RNA: GGGAGUUCUACAGUCCGACGAUCGCUUCGAUAUCCGCAUGCUAUAUGGUAUGGUAUGGUAUGGUAUGGUAUGGUAUGCACAUGUGUGUGCAUGUGUGUGUGCCUGUGUGUGUGCGUGUGCGUGUGUGUAUGUGUGUGCGUGUGUGUGUGUGUGUGUUGUACCCGAGUGUGUGUUGAGCCUAUCUGUCCAGGGAACCAGAUUGGUGUCCGAGAUGAGGAAAUGGCUGUGGCCUGGGAAAUCAGUGAGAGGCCGCUUGGGAAUGAGAAUGCAGUGGACUGAAAGCACAGCCUGGCCAUCUGGAACCUCUUGCGGUCGCACUAGUGUGGAAUUCUCGGGUGUCAAGG
B5: ENSMUSG00000028439.176|Fam219a (ssRNA)
RNA: GGGAGUUCUACAGUCCGACGAUCGCUUCGAUAUCCGCAUGCUAGUAUGGUAUGCACAUGUGUGUGCAUGUGUGUGUGCCUGUGUGUGUGCGUGUGCGUGUGUGUAUGUGUGUGCGUGUGUGUGUGUGUGUGUUGUACCCGAGUGUGUGUUGAGCCUAUCUGUCCAGGGAACCAGAUUGGUGUCCGAGAUGAGGAAAUGGCUGUGGCCUGGGAAAUCAGUGAGAGGCCGCUUGGGAAUGAGAAUGCAGUGGACUGAAAGCACAGCCUGGCCAUCUGGAACCUGGGUUCUGGUCCCAGCCUCGGCCUCUUGCGGUCGCACUAGUGUGGAAUUCUCGGGUGUCAAGG
B6: ENSMUSG00000028439.171|Fam219a (ssRNA)
RNA: GGGAGUUCUACAGUCCGACGAUCGCUUCGAUAUCCGCAUGCUAAUAUGGUAUGGUAUGGUAUGGUAUGGUAUGGUAUGGUAUGCACAUGUGUGUGCAUGUGUGUGUGCCUGUGUGUGUGCGUGUGCGUGUGUGUAUGUGUGUGCGUGUGUGUGUGUGUGUGUUGUACCCGAGUGUGUGUUGAGCCUAUCUGUCCAGGGAACCAGAUUGGUGUCCGAGAUGAGGAAAUGGCUGUGGCCUGGGAAAUCAGUGAGAGGCCGCUUGGGAAUGAGAAUGCAGUGGACUGAAAGCACAGCCUGGCCAUCCUCUUGCGGUCGCACUAGUGUGGAAUUCUCGGGUGUCAAGG
B7: ENSMUSG00000028439.174|Fam219a|3:22;27:34;37:46;49:58;60:64;66:82;84:101;111:118 (ssRNA)
RNA: GGGAGUUCUACAGUCCGACGAUCGCUUCGAUAUCCGCAUGCUAUGCAUACCAUACCAUACCAUACCACAACACACACCAACACACACACCCACACACACACCCACACCCACACACAUACACACACCCACACACACACACACACAUGUACCCGACACACACAUGAGCCUAUCUGUCCAGGGAACCAGAUUGGUGUCCGAGAUGAGGAAAUGGCUGUGGCCUGGGAAAUCAGUGAGAGGCCGCUUGGGAAUGAGAAUGCAGUGGACUGAAAGCACAGCCUGGCCAUCUGGAACCUGGGUUCUGGUCUCUUGCGGUCGCACUAGUGUGGAAUUCUCGGGUGUCAAGG
B8: ENSMUSG00000028439.175|Fam219a (ssRNA)
RNA: GGGAGUUCUACAGUCCGACGAUCGCUUCGAUAUCCGCAUGCUAGGUAUGGUAUGGUAUGCACAUGUGUGUGCAUGUGUGUGUGCCUGUGUGUGUGCGUGUGCGUGUGUGUAUGUGUGUGCGUGUGUGUGUGUGUGUGUUGUACCCGAGUGUGUGUUGAGCCUAUCUGUCCAGGGAACCAGAUUGGUGUCCGAGAUGAGGAAAUGGCUGUGGCCUGGGAAAUCAGUGAGAGGCCGCUUGGGAAUGAGAAUGCAGUGGACUGAAAGCACAGCCUGGCCAUCUGGAACCUGGGUUCUGGUCCCAGCCUCUUGCGGUCGCACUAGUGUGGAAUUCUCGGGUGUCAAGG
B9: ENSMUSG00000028439.173|Fam219a (ssRNA)
RNA: GGGAGUUCUACAGUCCGACGAUCGCUUCGAUAUCCGCAUGCUAAUGGUAUGGUAUGGUAUGGUAUGGUAUGCACAUGUGUGUGCAUGUGUGUGUGCCUGUGUGUGUGCGUGUGCGUGUGUGUAUGUGUGUGCGUGUGUGUGUGUGUGUGUUGUACCCGAGUGUGUGUUGAGCCUAUCUGUCCAGGGAACCAGAUUGGUGUCCGAGAUGAGGAAAUGGCUGUGGCCUGGGAAAUCAGUGAGAGGCCGCUUGGGAAUGAGAAUGCAGUGGACUGAAAGCACAGCCUGGCCAUCUGGAACCUGGGUCUCUUGCGGUCGCACUAGUGUGGAAUUCUCGGGUGUCAAGG
B10: ENSMUSG00000028439.170|Fam219a (ssRNA)
RNA: GGGAGUUCUACAGUCCGACGAUCGCUUCGAUAUCCGCAUGCUAUGUAUGAUAUGGUAUGGUAUGGUAUGGUAUGGUAUGGUAUGGUAUGCACAUGUGUGUGCAUGUGUGUGUGCCUGUGUGUGUGCGUGUGCGUGUGUGUAUGUGUGUGCGUGUGUGUGUGUGUGUGUUGUACCCGAGUGUGUGUUGAGCCUAUCUGUCCAGGGAACCAGAUUGGUGUCCGAGAUGAGGAAAUGGCUGUGGCCUGGGAAAUCAGUGAGAGGCCGCUUGGGAAUGAGAAUGCAGUGGACUGAAAGCACAGCCUGCUCUUGCGGUCGCACUAGUGUGGAAUUCUCGGGUGUCAAGG
B11: ENSMUSG00000028439.174|Fam219a (ssRNA)
RNA: GGGAGUUCUACAGUCCGACGAUCGCUUCGAUAUCCGCAUGCUAUGGUAUGGUAUGGUAUGGUAUGCACAUGUGUGUGCAUGUGUGUGUGCCUGUGUGUGUGCGUGUGCGUGUGUGUAUGUGUGUGCGUGUGUGUGUGUGUGUGUUGUACCCGAGUGUGUGUUGAGCCUAUCUGUCCAGGGAACCAGAUUGGUGUCCGAGAUGAGGAAAUGGCUGUGGCCUGGGAAAUCAGUGAGAGGCCGCUUGGGAAUGAGAAUGCAGUGGACUGAAAGCACAGCCUGGCCAUCUGGAACCUGGGUUCUGGUCUCUUGCGGUCGCACUAGUGUGGAAUUCUCGGGUGUCAAGG
B12: ENSMUSG00000031028.589|Tub (ssRNA)
RNA: GGGAGUUCUACAGUCCGACGAUCGCUUCGAUAUCCGCAUGCUAUUUCUUUCAGUUUAUGGCCACCUGCCCAAAUUGACUUCCAGCUUACAAUCUUCUGUCAUUUCAAGAUCGUAAGAAGUACUGGGAUGGGUUUGAGUUUUCAGCACAGAGGCGAGUUGAUCUAGGAGCAUACAACUGUACUGAGCAGCUAGAGCAUUUGAGCAACCCAUGUAAUCUUUGUGUUUCCCUCCCUGUAAGAAGGCCUGUCAGAGCUUGCUGUAGGAGUUAGGGUAAAUGAAAGUUAGUCCUGGCUCUCAUCACCACUCUUGCGGUCGCACUAGUGUGGAAUUCUCGGGUGUCAAGG
B13: ENSMUSG00000004113.44|Cacna1b (ssRNA)
RNA: GGGAGUUCUACAGUCCGACGAUCGCUUCGAUAUCCGCAUGCUAUCCGCCGUGUACCCAAUGGCUAUCACUGCACUUUGGGACUCAGCACUGGCGUCCGGGCGCGGCACAGCUACCACCACCCCGAUCAGGACCACUGGUGCUAGCUGCACCACGACCACCCAUGUACCAGCUCCAUGGGUGAGGGUUCCAGUUGAUGAGUUUUAUCAUCCGCUCUGGGCUGUGGGGUCACAGCCCUGGGAGGAGGGCCCUCACAUCUCGGCCUCUGUGGUGGAGGCUCCUGCUUCCCUCCCUCCCUCCCUUUUCUCUUGCGGUCGCACUAGUGUGGAAUUCUCGGGUGUCAAGG

Over roughly 9,900 sequences, “r (bound/input frequency ratio)” has its median near 0.7; the highest 2% begin near 6.5. The entries come from a sample that favours the highest values as a whole.

The test deals with TDP-43 (Homo sapiens, UniProt Q13148 1-414). The test is described as follows: RNA Bind-n-Seq with designed 260-mer pool; 25 mM Tris-HCl, 150 mM KCl, 3 mM MgCl2, BSA (printed 500 mg/mL), 20 units/mL SUPERase IN; pH not stated; 500 nM RNA pool, 1 h, 4 C; TDP-43 5, 50, 500 nM; high values mean tight binding. Particulars: protein: recombinant; tags: SBP (GST cleaved off with PreScission; pGEX-GST-SBP). In outline: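 Binding (R) is the ratio of each oligo's mapped-read-normalized abundance in the bound fraction to its abundance in the input. To obtain it, SBP-tagged recombinant TDP-43 (5, 50 or 500 nM) on streptavidin beads was incubated with 500 nM of an in vitro-transcribed 260-nt 3′ UTR oligo pool for 1 h at 4 °C in 25 mM Tris-HCl, 150 mM KCl, 3 mM MgCl2, BSA and SUPERase IN. The RNA retained after washing was released with biotin, then reverse transcribed, amplified by PCR and sequenced.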
Sequence of TDP-43 (Q13148 whole entry): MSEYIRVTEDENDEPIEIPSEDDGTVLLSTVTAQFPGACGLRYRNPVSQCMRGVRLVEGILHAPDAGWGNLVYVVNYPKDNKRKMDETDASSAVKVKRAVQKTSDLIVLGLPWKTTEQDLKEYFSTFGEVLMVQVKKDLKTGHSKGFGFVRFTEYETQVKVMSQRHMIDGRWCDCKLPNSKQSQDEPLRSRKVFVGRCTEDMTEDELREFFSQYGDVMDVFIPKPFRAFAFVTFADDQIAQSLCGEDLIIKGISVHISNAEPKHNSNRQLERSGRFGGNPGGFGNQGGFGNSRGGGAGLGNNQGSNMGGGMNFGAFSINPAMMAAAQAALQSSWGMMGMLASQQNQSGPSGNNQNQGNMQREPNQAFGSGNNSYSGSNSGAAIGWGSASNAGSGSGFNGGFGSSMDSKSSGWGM
On to B1, for which the binding signal is 1.4 R (bound/input frequency ratio).

As to B2, the binding signal is 0.828 R (bound/input frequency ratio).

In the case of B3, the binding signal was 0.725 R (bound/input frequency ratio).

Regarding B4, the binding signal is 6.41 R (bound/input frequency ratio).

Regarding B5, the binding signal was 5.69 R (bound/input frequency ratio).

On to B6, for which the binding signal was 8.2 R (bound/input frequency ratio).

With B7, the binding signal is 1.59 R (bound/input frequency ratio).

As to B8, the binding signal was 7.42 R (bound/input frequency ratio).

For B9, the binding signal is 6.03 R (bound/input frequency ratio).

As to B10, the binding signal was 6.06 R (bound/input frequency ratio).

For B11, the binding signal is 7.57 R (bound/input frequency ratio).

As for B12, the binding signal was 0.299 R (bound/input frequency ratio).

B13: the binding signal was 0.443 R (bound/input frequency ratio).

For the origin of these results see publication PMC12864922, “TDP-43 directly inhibits mRNA accumulation in neurites through modulation of mRNA stability”.
